These results are taken from PubChem BioAssay AID430 (Sanford-Burnham Center for Chemical Genomics, 2006).

Molecules are shown by their SMILES. Hit rate of the full screen: of about 63,000 compounds, about 1,100 (1.7%) were called active. What follows is part of a selection rich in actives, with near analogues and random picks from the rest. Measured potencies and affinities stand elsewhere. Unmarked numbers belong to inactive results. No stated cut-off is given here; in the data, active means cytotoxicity above about 50%; inactive means the rest.

This test can be described thus: cytotoxicity in HPDE-C7 cells, cell-based, fluorescence, HTS (AID 430).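 Further: cells exposed to compound for 48 hours before viability readout; 0% = vehicle and 100% = reference cytotoxic drug.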 The settings on record: HPDE-C7 pancreatic duct cells viability, at 10 µM, stronger effect = higher value.
As for `CCOC(=O)CSC1=C(C#N)C(c2ccco2)C(C(=O)Nc2cccc(C(F)(F)F)c2)=C(C)N1` (configuration not stated), the cytotoxicity is 12.4%.

In the case of `COc1ccc(C2CC(=O)N3C(=C2C#N)SCC3(O)c2ccccc2)cc1` (configuration not stated), the cytotoxicity was 10.4%.

With `Cc1cccc(OCc2nnc(SCC(=O)Nc3cc(C)on3)n2C)c1`, the cytotoxicity was -0.4%.

Take `COc1ccc(S(=O)(=O)N(C)CC(=O)N2CCCCCC2)cc1OC`: the cytotoxicity is -2.9%.

`CCOC(=O)c1cccc(NC(=O)CSc2nnc(-c3ccncc3)n2CCCOC)c1`: the cytotoxicity is -11.4%.

Consider `C=COC(=O)CSc1nc(-c2cccs2)ccc1C#N`, for which the cytotoxicity is 26.7%.

As to `CCNC(=O)CSc1nc2ccccc2c(=O)n1OC`, the cytotoxicity was -1%.

With `C=CCn1c(=O)c(C(=O)Nc2nnc(C)s2)c(O)c2ccccc21`, the cytotoxicity is 7.8%.

`CCC(C)n1cnc2c(c1=O)c1nc3ccccc3nc1n2-c1ccc2c(c1)OCCO2` (configuration not stated): the cytotoxicity was -13.4%.

`CC1(C)CC(=O)C=C(Nc2ccccc2F)C1`: the cytotoxicity was 1.2%.

Consider `COc1ccc(-n2nnc3c(SCC(=O)NCC4CCCO4)ncnc32)cc1` (configuration not stated), for which the cytotoxicity was -2.3%.

As to `Nc1nc(-c2ccccc2Br)cs1`, the cytotoxicity was 11.7%.

As for `Cc1cccc(-c2noc(CN(C(=O)CCc3ccccc3)C(C)C)n2)c1`, the cytotoxicity is -16.1%.

On to `CN(Cc1nnc(SCC(=O)NCCc2ccccc2)n1C)S(=O)(=O)c1ccccc1`, for which the cytotoxicity was -11.2%.

As for `COc1ccc(CNC(=O)CSc2nnc(-c3ccc(NC(C)=O)cc3)n2C)cc1`, the cytotoxicity was -3.1%.

As to `Cc1cccc(Cn2cnc3c(nnn3Cc3ccc(F)cc3)c2=O)c1`, the cytotoxicity is 1.3%.

`CN1CCN(C(c2cccnc2)c2ccc3cccnc3c2O)CC1` (configuration not stated): the cytotoxicity was -9.1%.

With `CC(C)COC(=O)C(N)C(C(=O)OCC(C)C)c1ccccc1` (configuration not stated), the cytotoxicity is -6.4%.

Take `O=c1oc(-c2cccs2)nc2sc3c(c12)CCC3`: the cytotoxicity was 28.2%.

Regarding `Oc1ccccc1-c1nnc(COc2ccc(Cl)cc2Cl)o1`, the cytotoxicity is 35.9%.

In the case of `Nc1nonc1C(=O)NCCN=Cc1cc(Cc2ccccc2)cc(Br)c1O`, the cytotoxicity is 87.2% (active).

Regarding `CCCCCc1c(C)nc(NCc2ccccc2)[nH]c1=O`, the cytotoxicity is -8.7%.

Consider `COc1ccccc1Nc1nc(C2(C)CCC(=O)O2)cs1` (configuration not stated), for which the cytotoxicity is 6.8%.

Regarding `COC(=O)c1ccc2c(c1)N(Cc1nc(-c3cccc(C)c3)oc1C)C(=O)C1CCCN21` (configuration not stated), the cytotoxicity was 55.8% (active).

In the case of `Cc1[nH]nc(-c2ccc(O)cc2O)c1Oc1ccccc1`, the cytotoxicity was 69.8% (active).

Regarding `COC(=O)c1ccc(Oc2cc(C)nc(NCc3ccccc3)n2)cc1`, the cytotoxicity is -4.2%.

Take `COc1ccccc1NC(=O)C(O)C(O)C(=O)Nc1ccccc1OC` (configuration not stated): the cytotoxicity was 6.7%.

Consider `O=C(Nc1nnc(-c2ccccc2Cl)o1)c1ccco1`, for which the cytotoxicity was 6.6%.

As to `CNCCOCC(O)CSc1ccccc1` (configuration not stated), the cytotoxicity is 1.2%.

For the compound `COc1ccccc1C(=O)N1CCN(c2cccc(Cl)c2)CC1`, the cytotoxicity was -13%.

On to `Cn1c(OCc2cccnc2)nc2c1c(=O)n(Cc1ccc(Cl)cc1)c(=O)n2C`, for which the cytotoxicity is 44%.

Take `C=CCn1c(O)c(C2=c3ccccc3=NC2=O)sc1=Nc1ccc(O)cc1`: the cytotoxicity was 111% (active).

For `O=C(O)Cn1cc(C(=O)c2cccs2)c2ccccc21`, the cytotoxicity was -14%.

As to `Cc1cc2c(cc(C(=O)OCC(=O)NCc3cccs3)n2C(C)C)o1`, the cytotoxicity was 57.6% (active).

Take `CCN1C(=O)c2cccc3c(S(=O)(=O)Nc4ncccc4C)ccc1c23`: the cytotoxicity was 23.7%.

On to `COC(=O)c1cc2c(cc1Cl)SC(=NCCCN1CCOCC1)NS2(=O)=O`, for which the cytotoxicity is -1.2%.

For the compound `CN1CCN(CCC(=O)N2c3ccccc3Sc3ccc(Cl)cc32)CC1`, the cytotoxicity is 17.5%.

For `Cc1ccc(S(=O)(=O)C2(C(=O)N3CCN(C4CCCCC4)CC3)CC2)cc1`, the cytotoxicity was 6.1%.

Turning to `COCCOC(=O)c1[nH]c2c(c1C)C(=O)CC(c1ccco1)C2` (configuration not stated), the cytotoxicity is 60.3% (active).

Regarding `Cc1ccc(/C=c2/sc3nnc(-c4ccccc4Cl)n3c2=O)o1`, the cytotoxicity is 69.7% (active).

With `CNC(=O)C1CC(=O)N(Cc2ccc3c(c2)OCO3)C(=Nc2ccc(F)cc2)S1` (configuration not stated), the cytotoxicity is 3.4%.

With `CCOC(=O)CSC1=C(C#N)C(c2ccccc2OC)CC(=O)N1` (configuration not stated), the cytotoxicity is 54.9% (active).

Consider `CS(=O)CCC(NS(=O)(=O)c1ccccc1)C(=O)O` (configuration not stated), for which the cytotoxicity was -7.3%.

For the compound `Cc1cccc(-c2nnc(-c3ccccc3)o2)c1`, the cytotoxicity was -3.9%.

In the case of `Cc1cc(C)c2nc(NC3=NCN(CCN4CCOCC4)CN3)nc(C)c2c1`, the cytotoxicity was -7.5%.

Regarding `COCCCNC(=O)CCCn1c(=O)[nH]c2ccccc2c1=O`, the cytotoxicity is -15.8%.

For the compound `CCCSc1nnc2n(Cc3ccccc3)c(=O)c3c4c(sc3n12)CCC4`, the cytotoxicity was 52.7% (active).

As for `O=c1c(C=NCCCn2ccnc2)c(-c2ccccc2)[nH]n1-c1nc2ccccc2s1`, the cytotoxicity is 57.5% (active).

Turning to `COc1cccc(/C(O)=C2/C(=O)C(=O)N(CCN3CCOCC3)C2c2cccnc2)c1` (configuration not stated), the cytotoxicity is -7.7%.

On to `O=C(NCc1ccco1)c1cc2ccccc2c(=O)o1`, for which the cytotoxicity is -3.4%.

Turning to `COc1cc(CCC(=O)OCC(=O)Nc2ncc(Cl)cc2Cl)cc(OC)c1OC`, the cytotoxicity is -7.2%.

`N#C/C(C(=O)NCc1ccccc1)=C1\SC(CCO)C(=O)N1c1ccccc1` (configuration not stated): the cytotoxicity was 10.7%.

As to `CC(C)OC(=O)c1cn(-c2ccccc2)nc1-c1ccco1`, the cytotoxicity is 4.8%.

As for `CCOC(=O)c1ccccc1NC(=O)CN1CCC(n2nnc3cc(F)ccc32)CC1`, the cytotoxicity was 13.5%.

On to `COc1ccc(CNc2nc3nc(C)cc(C)n3n2)cc1OC`, for which the cytotoxicity was 2.5%.

As for `COc1ccc(OC)c(C2C(C#N)=C(N)Oc3cc(N)ccc32)c1` (configuration not stated), the cytotoxicity is -0.7%.

Regarding `CN(Cc1ccccc1)C(=O)CSc1nnc(-c2ccco2)n1-c1ccccc1`, the cytotoxicity was -10.3%.

As to `COCCn1c(C(C)C)nc2oc3ccccc3c(=O)c2c1=O`, the cytotoxicity is -9.4%.

In the case of `COCCOC(=O)C1=C(C)NC(=O)NC1c1ccc(OC(=O)c2ccco2)c(OC)c1` (configuration not stated), the cytotoxicity was -1.8%.

As for `c1coc(-c2nnc(NC3=NCCC3)o2)c1`, the cytotoxicity was 7.5%.

On to `CC(=O)OCC(=O)NCc1ccc2c(c1)OCO2`, for which the cytotoxicity was -32.4%.

`CC(=O)c1ccc(Oc2cc(C)nc(-n3nc(C)cc3C)n2)cc1`: the cytotoxicity is 60.3% (active).

In the case of `CC(C)(C)c1ccc(C(O)CCCN2CCC(C(O)(c3ccccc3)c3ccccc3)CC2)cc1` (configuration not stated), the cytotoxicity was 118% (active).

For `Cc1ccc(C2(C(F)(F)F)NC(=O)N3CCCN=C3S2)cc1` (configuration not stated), the cytotoxicity is -18.8%.

With `O=C(N1CCOCC1)N1CCN(c2ccccn2)CC1`, the cytotoxicity was -15.7%.

On to `Cc1ccc(C)c(Oc2nnnn2-c2ccccc2)c1`, for which the cytotoxicity is -0.9%.

As to `COc1ccc(C(=O)Oc2cccnc2)cc1OC`, the cytotoxicity was -11.9%.

Regarding `CCN(CC)c1ccc2c(C)c(CN3CCOCC3)c(=O)oc2c1`, the cytotoxicity was 24.1%.

Take `CCOC(=O)Oc1ccc2oc(=O)cc(C)c2c1`: the cytotoxicity was 4.4%.

Take `CC1CCN(C(=O)CNC(=O)Cn2ccc3ccccc3c2=O)CC1`: the cytotoxicity was -13.9%.

Take `COc1cc(NC(=O)Cc2nn(C)c(=O)c3ccccc23)cc(OC)c1`: the cytotoxicity is 19.8%.

Take `Cc1ccc(Nc2nc(N)nc(CN3CCN(c4ccccc4)CC3)n2)cc1Cl`: the cytotoxicity is 72.1% (active).

For `O=C(Nc1ccc(-c2nc3ncccc3o2)cc1)c1ccco1`, the cytotoxicity was 1.1%.

Turning to `CCOc1ccccc1C1CC(=O)NC2=C1C(=O)CCC2` (configuration not stated), the cytotoxicity is 30.3%.

`O=C(NC1CCCC1)C1CCCN1C(=O)Nc1ccccc1Cl` (configuration not stated): the cytotoxicity was -20.3%.

For the compound `OCC(CO)(CO)N=Cc1c(O)ccc2ccccc12`, the cytotoxicity was 58.9% (active).

With `COc1ccccc1CNC(=O)c1cc2c(=O)n(C)c3ccccc3c2n1C`, the cytotoxicity is 15.2%.

Regarding `N#Cc1c(-c2ccccc2)cc(C2CC2)nc1N`, the cytotoxicity was -2.8%.

Turning to `COc1ccccc1C(=O)Nc1nnc(-c2ccc(Cl)cc2)o1`, the cytotoxicity was -10.4%.

For the compound `CCOc1ccc(C2N(c3ccc(OC)cc3)C(=O)C3CCCN32)cc1OC` (configuration not stated), the cytotoxicity is 2.1%.

As to `CCCOc1ccc(C(=O)NCc2cccnc2)cc1`, the cytotoxicity is -13.2%.

Consider `CCC(C)n1cnc2c(c1=O)c1nc3ccccc3nc1n2Cc1ccc2c(c1)OCO2` (configuration not stated), for which the cytotoxicity is 26.8%.

For the compound `COc1ccc(C)cc1S(=O)(=O)NC1CCCC1`, the cytotoxicity is 8.4%.

Consider `COc1ccc(OC)c(Nc2cc(C)nc3ccccc23)c1`, for which the cytotoxicity is -3.8%.

On to `COc1ccc2noc3c2c1C(=O)c1ccccc1-3`, for which the cytotoxicity is 45.8%.

Consider `CCOC(=O)c1[nH]c(C)c(C(=O)NCc2ccc(C)cc2)c1C`, for which the cytotoxicity was -17.6%.

Turning to `CCCCCCNC(=O)c1c(O)c2ccccc2[nH]c1=O`, the cytotoxicity was 4.2%.

`CC(C)c1[nH]nc2c1C(c1cccnc1)C(C#N)=C(N)O2` (configuration not stated): the cytotoxicity is -15.1%.

As for `CCOC(=O)C1=C(CSc2nc(C)cc(C)c2C#N)OC(N)=C(C#N)C1c1cccs1` (configuration not stated), the cytotoxicity was -28.5%.

Take `CCCCCCNS(=O)(=O)c1ccc(Cl)s1`: the cytotoxicity was -26.3%.

As to `O=C(O)c1cc(-c2ccccc2)nc2ccccc12`, the cytotoxicity was -1.2%.

Take `NC1(N)OC(CN2C(=O)c3ccccc3C2=O)CS1` (configuration not stated): the cytotoxicity is -15%.
